# About 1,000 (0.29%) of roughly 340,000 compounds were called active. Rule as the data show it: inconclusive = inhibition above about 29% without an active follow-up result; inactive = below that. The list is a sample of the results. Results with a measured potency or affinity are listed apart.
# Target: Genome polyprotein (Dengue virus type 2 (strain 16681-PDK53)) (UniProt P29991)
# Experiment: Dengue-2 NS5 methyltransferase inhibitors, primary screen, biochemical, confirmation dose response (AID 588689)
# Conditions: Dengue-2 NS5 methyltransferase capping enzyme assay, at 25 µM, stronger effect = higher value
# Sequence of Genome polyprotein (Dengue virus type 2 (strain 16681-PDK53)) (P29991 whole entry, looked up): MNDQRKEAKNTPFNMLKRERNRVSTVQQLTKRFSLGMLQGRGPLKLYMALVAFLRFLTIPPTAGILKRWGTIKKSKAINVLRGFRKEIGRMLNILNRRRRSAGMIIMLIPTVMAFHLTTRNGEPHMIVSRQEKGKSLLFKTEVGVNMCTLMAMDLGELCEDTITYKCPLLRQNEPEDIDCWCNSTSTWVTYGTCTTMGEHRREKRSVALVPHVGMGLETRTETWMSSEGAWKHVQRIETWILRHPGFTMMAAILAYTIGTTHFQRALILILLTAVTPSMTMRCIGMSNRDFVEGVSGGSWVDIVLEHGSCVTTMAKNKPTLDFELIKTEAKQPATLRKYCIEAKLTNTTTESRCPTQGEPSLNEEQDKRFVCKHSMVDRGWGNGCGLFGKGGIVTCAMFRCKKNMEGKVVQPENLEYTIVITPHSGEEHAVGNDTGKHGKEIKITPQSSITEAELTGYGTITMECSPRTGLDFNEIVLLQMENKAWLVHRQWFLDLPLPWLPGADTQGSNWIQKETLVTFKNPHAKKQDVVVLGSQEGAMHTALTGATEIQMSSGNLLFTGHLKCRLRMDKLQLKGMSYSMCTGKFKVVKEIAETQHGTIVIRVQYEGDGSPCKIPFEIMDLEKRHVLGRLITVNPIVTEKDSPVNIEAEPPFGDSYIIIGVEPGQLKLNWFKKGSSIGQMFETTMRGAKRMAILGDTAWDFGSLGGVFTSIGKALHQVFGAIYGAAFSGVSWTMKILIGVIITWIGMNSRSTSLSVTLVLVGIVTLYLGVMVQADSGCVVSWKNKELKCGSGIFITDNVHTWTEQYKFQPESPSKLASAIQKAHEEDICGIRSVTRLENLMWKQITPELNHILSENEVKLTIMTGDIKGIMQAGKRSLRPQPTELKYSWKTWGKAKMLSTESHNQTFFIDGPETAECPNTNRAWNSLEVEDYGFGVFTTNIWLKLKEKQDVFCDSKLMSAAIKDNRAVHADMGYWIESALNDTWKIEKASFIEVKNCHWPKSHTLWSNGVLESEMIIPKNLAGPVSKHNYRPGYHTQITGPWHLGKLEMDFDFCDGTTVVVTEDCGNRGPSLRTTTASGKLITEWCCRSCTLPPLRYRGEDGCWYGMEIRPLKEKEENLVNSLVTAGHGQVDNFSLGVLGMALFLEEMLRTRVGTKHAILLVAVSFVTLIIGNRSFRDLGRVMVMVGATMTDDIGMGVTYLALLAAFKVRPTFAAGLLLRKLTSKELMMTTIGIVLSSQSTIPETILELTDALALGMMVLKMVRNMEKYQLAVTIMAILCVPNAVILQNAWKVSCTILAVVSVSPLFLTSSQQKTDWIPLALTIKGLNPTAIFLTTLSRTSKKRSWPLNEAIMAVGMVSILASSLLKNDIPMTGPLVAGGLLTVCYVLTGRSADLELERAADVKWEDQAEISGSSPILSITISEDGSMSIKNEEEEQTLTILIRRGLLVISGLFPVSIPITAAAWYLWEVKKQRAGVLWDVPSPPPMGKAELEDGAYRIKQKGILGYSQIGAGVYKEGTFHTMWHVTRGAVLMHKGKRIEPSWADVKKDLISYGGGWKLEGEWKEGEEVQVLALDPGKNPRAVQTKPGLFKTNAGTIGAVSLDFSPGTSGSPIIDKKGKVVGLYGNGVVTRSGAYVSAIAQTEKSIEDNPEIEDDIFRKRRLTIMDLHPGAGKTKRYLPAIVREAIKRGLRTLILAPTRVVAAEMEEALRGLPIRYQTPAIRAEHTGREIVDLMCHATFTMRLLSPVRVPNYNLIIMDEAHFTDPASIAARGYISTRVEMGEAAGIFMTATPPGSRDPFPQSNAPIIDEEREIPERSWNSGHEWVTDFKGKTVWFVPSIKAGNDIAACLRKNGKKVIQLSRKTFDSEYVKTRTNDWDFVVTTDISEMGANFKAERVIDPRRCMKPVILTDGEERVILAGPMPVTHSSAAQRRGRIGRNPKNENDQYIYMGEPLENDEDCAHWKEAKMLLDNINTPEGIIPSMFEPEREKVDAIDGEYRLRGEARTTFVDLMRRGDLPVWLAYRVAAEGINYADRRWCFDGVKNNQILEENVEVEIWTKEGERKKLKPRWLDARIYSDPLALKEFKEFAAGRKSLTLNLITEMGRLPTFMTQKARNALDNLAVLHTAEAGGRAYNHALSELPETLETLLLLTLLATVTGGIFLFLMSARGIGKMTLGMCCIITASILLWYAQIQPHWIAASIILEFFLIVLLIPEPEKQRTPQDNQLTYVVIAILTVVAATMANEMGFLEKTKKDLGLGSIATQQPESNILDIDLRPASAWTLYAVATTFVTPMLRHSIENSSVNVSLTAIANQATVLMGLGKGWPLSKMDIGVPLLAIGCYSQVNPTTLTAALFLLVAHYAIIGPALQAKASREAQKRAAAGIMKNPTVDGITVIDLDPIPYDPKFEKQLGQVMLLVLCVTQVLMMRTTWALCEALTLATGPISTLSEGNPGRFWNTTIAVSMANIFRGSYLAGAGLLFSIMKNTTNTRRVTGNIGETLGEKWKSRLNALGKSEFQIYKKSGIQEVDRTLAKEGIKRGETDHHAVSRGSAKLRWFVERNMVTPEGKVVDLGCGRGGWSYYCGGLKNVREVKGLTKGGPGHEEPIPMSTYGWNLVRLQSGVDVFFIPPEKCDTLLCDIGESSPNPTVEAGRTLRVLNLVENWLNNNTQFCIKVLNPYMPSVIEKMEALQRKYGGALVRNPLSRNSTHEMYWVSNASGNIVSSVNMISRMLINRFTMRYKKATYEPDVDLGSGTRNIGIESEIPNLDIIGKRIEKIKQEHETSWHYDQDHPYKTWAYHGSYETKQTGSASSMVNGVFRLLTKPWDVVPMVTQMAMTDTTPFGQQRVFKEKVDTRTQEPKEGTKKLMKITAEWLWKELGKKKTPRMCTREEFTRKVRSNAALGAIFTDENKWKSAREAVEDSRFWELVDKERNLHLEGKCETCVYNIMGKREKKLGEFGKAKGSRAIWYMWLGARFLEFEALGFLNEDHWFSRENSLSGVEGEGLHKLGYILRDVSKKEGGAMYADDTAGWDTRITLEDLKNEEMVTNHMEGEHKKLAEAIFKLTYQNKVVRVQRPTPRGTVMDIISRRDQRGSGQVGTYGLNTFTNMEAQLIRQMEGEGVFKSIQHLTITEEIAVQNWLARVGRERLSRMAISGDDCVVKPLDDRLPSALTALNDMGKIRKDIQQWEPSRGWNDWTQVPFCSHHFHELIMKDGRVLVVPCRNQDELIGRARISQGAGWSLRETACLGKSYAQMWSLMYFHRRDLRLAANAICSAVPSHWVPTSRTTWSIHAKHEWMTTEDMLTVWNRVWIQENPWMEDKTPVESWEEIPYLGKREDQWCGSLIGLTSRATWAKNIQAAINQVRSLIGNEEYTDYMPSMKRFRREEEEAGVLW
SMILES,inhibition,inhibition (measured here: pilot screen replicate inhibition) [%]
CCNc1nc(SC(C(C)=O)C(C)=O)nc(N(C)C)n1,-1.07% (inactive),
COc1ccc([N+](=O)[O-])cc1NCC(=O)Nc1cccc(S(=O)(=O)N2CCCC2)c1,-0.72% (inactive),
O=C1C(c2ccncc2)=C(O)c2ccccc21,2.03% (inactive),
O=C1C(c2c(O)[nH]c3ccccc23)=Nc2ccccc21,-46.9% (inactive),
Clc1ccc(-c2nsc(N3CCOCC3)n2)c(Cl)c1,-8.96% (inactive),
Cc1cc(C)c(NC(=O)CNC(=O)COC(=O)/C=C/c2cccs2)c(C)c1,-7.3% (inactive),
CCc1nnc(NS(=O)(=O)c2ccc(NC(=S)NC(=O)/C=C/c3ccc(OC)cc3)cc2)s1,-1.6% (inactive),
CCc1nnc(NS(=O)(=O)c2ccc(NC(=S)NC(=O)/C=C/c3ccc([N+](=O)[O-])cc3)cc2)s1,9.83% (inactive),
CCc1nnc(NS(=O)(=O)c2ccc(NC(=S)NC(=O)/C=C/c3ccccc3)cc2)s1,8.99% (inactive),
CCc1nnc(NS(=O)(=O)c2ccc(NC(=O)/C=C/c3ccc(F)cc3)cc2)s1,3.59% (inactive),
CC(C)NC1(C#N)CCN(Cc2ccccc2)CC1,0% (inactive),
CCOc1ccc(Nc2nc(C)cc(C)c2C#N)cc1,0% (inactive),
COC(=O)c1sc(N)c(C(=O)OC)c1COC(=O)CNS(=O)(=O)c1cccc(C#N)c1,-1.45% (inactive),
COC(=O)c1cc(C)c(C)cc1NC1OC(CO)C(O)C1O (stereo not given),-9.68% (inactive),
C[C@H](CO)N1C[C@H](C)[C@@H](CN(C)C(=O)c2cnccn2)Oc2cc(C#CCC3CCCC3)ccc2S1(=O)=O,-16.2% (inactive),
O=C(NCc1ccccc1)N1CCC(CO)(CCc2ccccc2)CC1,5.32% (inactive),
O=C(O)C1Nc2c(Cl)cc(Cl)c(Cl)c2C2C=CCC12 (stereo not given),8.87% (inactive),
CC(C)C1Nc2ccc(S(N)(=O)=O)cc2C2C=CCC21 (stereo not given),16% (inactive),
CCOC(=O)N1CCC(NC(=O)CCS(=O)(=O)c2ccc3c(c2)CCN3C(C)=O)CC1,0% (inactive),
CCOC(=O)/C=C(\C)Sc1cc(=O)oc2ccccc12,-12.1% (inactive),
CCOC(=O)c1c(C)oc2c1cc(O)c1ccccc12,18.5% (inactive),
O=C(O)COc1ccc(/C=C/C(=O)c2ccc3ccccc3c2)cc1,21.6% (inactive),
CCOc1ccc(/C=C/C(=O)c2ccccc2)cc1,-8.48% (inactive),

SMILES,inhibition,inhibition (measured here: pilot screen replicate inhibition) [%]
CCOC(=O)c1[nH]nc2c1C(=O)N(Cc1ccccc1)C2=O,-0.68% (inactive),
CCCCNC(=O)c1sc2ncnc(N3CCc4ccccc4C3)c2c1C,-8.03% (inactive),
Cc1cc(C)cc(NC(=S)N(Cc2ccc(Br)cc2)Cc2ccc(C(=O)O)cc2)c1,-6.24% (inactive),
Cc1cccc(NC(=S)N(Cc2ccc(Cl)cc2)Cc2ccc(C(=O)O)cc2)c1,-0.79% (inactive),
CC1CCCN(C(=O)CCNC(=O)Cn2cnc3ccccc3c2=O)C1 (stereo not given),-2.67% (inactive),
COc1ccc(S(=O)(=O)Oc2ccc3ccccc3c2)cc1,0.73% (inactive),
NS(=O)(=O)c1ccc(Sc2ccc3ccccc3c2)nc1,-5.01% (inactive),
COC(=O)c1ccc(NC(=O)C(=O)N2CCN(C(=S)Nc3cccc(C)c3C)CC2)cc1,-4.36% (inactive),
COc1ccc(NC(=O)Cc2c(C(=O)O)n(C)c3ccccc23)cc1OC,-17.2% (inactive),
C[C@H](CO)N1C[C@H](C)[C@@H](CN(C)C(=O)Nc2ccccc2)Oc2c(NC(=O)Cc3ccccc3)cccc2C1=O,-4% (inactive),
COC(=O)c1c(C(=O)OC)c2ccccn2c1C(=O)c1ccccc1,-4.66% (inactive),
COC(=O)c1cc2c(-c3ccccc3)cc3ccccn3c-2c1C(=O)OC,27.1% (inactive),
COc1ccc(CN(C)C(C)C(=O)Nc2ccc(S(=O)(=O)N3CCCCC3)cc2)cc1F (stereo not given),0.37% (inactive),
CSCCC(C(=O)OCC(=O)c1ccc(C)c(C)c1)N1C(=O)c2cc(Cl)c(Cl)cc2C1=O (stereo not given),10.7% (inactive),
O=C1NCCCC2c3c(cc(Br)c(O)c3Br)OC12N1CCOCC1 (stereo not given),17% (inactive),-2.28
O=C1NCCCC2c3c(cc(Br)c(O)c3Br)OC12N1CCCCC1 (stereo not given),10.4% (inactive),
CCOC(=O)C(NC(=O)Cc1ccccc1)(Nc1cc(C)on1)C(F)(F)F (stereo not given),-5.64% (inactive),
CCCn1c(SCC(=O)c2[nH]c(C)c(C(C)=O)c2C)n[nH]c1=O,-15.1% (inactive),
COc1ccc(CCNC(=O)C2CC(c3ccc([N+](=O)[O-])cc3)=NO2)cc1 (stereo not given),2.79% (inactive),
CN(C1CCCCC1)S(=O)(=O)c1cn(C)c(=O)n(C)c1=O,-3.31% (inactive),
COc1cc(C=NNC(=O)c2ccccc2NS(=O)(=O)c2cccs2)cc(OC)c1O,2.21% (inactive),
O=C(NN=Cc1ccc(O)cc1)c1ccccc1NS(=O)(=O)c1cccs1,2.92% (inactive),
O=c1cc(-c2nn[nH]n2)[nH]c(=O)[nH]1,-0.8% (inactive),

SMILES,inhibition,inhibition (measured here: pilot screen replicate inhibition) [%]
O=C(CN1C(=O)c2cccc([N+](=O)[O-])c2C1=O)N1CCc2ccccc2C1,-5.49% (inactive),
O=c1c(C(c2ccc(O)cc2)c2c(O)nc3n(c2=O)CCCS3)c(O)nc2n1CCCS2,60.7% (inactive),
O=c1c(C(c2ccc(Br)cc2)c2c(O)nc3n(c2=O)CCS3)c(O)nc2n1CCS2,11.7% (inactive),
O=c1c(C(c2ccc(Cl)cc2)c2c(O)nc3n(c2=O)CCS3)c(O)nc2n1CCS2,3.89% (inactive),
O=c1c(C(c2ccc(F)cc2)c2c(O)nc3n(c2=O)CCS3)c(O)nc2n1CCS2,-0.78% (inactive),
O=Cc1ccc(F)c([B-](F)(F)F)c1,-5.86% (inactive),
COc1ccc(N2CC(C(=O)NC3CCCCC3)CC2=O)cc1 (stereo not given),-15.2% (inactive),
NC(=S)N=Nc1c(O)[nH]c2ccccc12,-8.45% (inactive),
NC(=S)N=Nc1c(O)[nH]c2ccc(F)cc12,1.93% (inactive),
Cc1ccc(C)c(S(=O)(=O)NC2CCSC2=O)c1 (stereo not given),0% (inactive),
COc1ccc(NS(=O)(=O)c2cc(NC(=O)c3cccc(OCc4c(C)noc4C)c3)ccc2OC)cc1,-4.53% (inactive),
Clc1ccc(Oc2nc(Oc3ccc(Cl)cc3)nc(N3CCOCC3)n2)cc1,5.62% (inactive),
CC(NC(=O)C12CC3CC(CC(C3)C1)C2)C(=O)N/N=C/C1=C(N2CCOCC2)C(=C\c2ccccc2)/CC1 (stereo not given),-2.59% (inactive),
CN(CCO)C(=O)c1cccc2c1-c1ccccc1C2=O,2.07% (inactive),
CN(C)c1cccc2c1C(=O)c1ccccc1C2=O,2.91% (inactive),
Cc1nnc(NC(=O)CSc2nnc(CCNC(=O)c3ccccc3F)n2C)s1,-9.78% (inactive),
Cc1cc(=O)oc2c(O)c(O)ccc12,0.73% (inactive),
Cc1oc2c(O)c(O)ccc2c(=O)c1-c1ccccc1,1.39% (inactive),
O=C(O)c1cccc(O)c1O,2.93% (inactive),
O=C1c2ccccc2C(=O)c2c1ccc(O)c2O,0% (inactive),
CC(C)(Oc1ccc(Cl)cc1)C(=O)Nc1ccc2oc(-c3ccncc3)nc2c1,2.08% (inactive),
COc1cc(C)c(S(=O)(=O)NCc2ccc3c(c2)OCO3)cc1C,-1.39% (inactive),
Cc1nn(-c2ccccc2)nc1CNC(=O)C(C)Cc1ccccc1 (stereo not given),-2.38% (inactive),

SMILES,inhibition,inhibition (measured here: pilot screen replicate inhibition) [%]
O=C(C1=C[C@H](C2CCCCC2)C[C@H](OCc2ccc(CO)cc2)O1)N1CCOCC1,-6.54% (inactive),
Cc1c(CC(=O)N[C@@H](C)C(=O)O)c(=O)oc2c(C)c3occ(-c4ccccc4)c3cc12,-0.65% (inactive),
CSC[C@H](NC(=O)Cc1c(C)c2cc3c(C)c(C)oc3cc2oc1=O)C(=O)N[C@@H](Cc1ccccc1)C(=O)O,1.4% (inactive),
CCCCC(NC(=O)Cc1c(C)c2cc3c(C)c(C)oc3c(C)c2oc1=O)C(=O)O (stereo not given),1.31% (inactive),
CCCC(NC(=O)Cc1c(C)c2cc3c(C)c(C)oc3c(C)c2oc1=O)C(=O)N[C@@H](Cc1ccccc1)C(=O)O (stereo not given in full),1.45% (inactive),
CCCOc1ccc(NC(=O)CC2C(=O)N(CC)C(=S)N2Cc2cccs2)cc1 (stereo not given),-2.45% (inactive),
C/C(=C\c1cccc(Cl)c1)C(=O)c1c(C)cc(C)[nH]c1=O,0.68% (inactive),
COc1ccc(S(=O)(=O)N2CCN(c3ccccc3)CC2)cc1,-2.22% (inactive),
Cc1cccc(N2CCN(c3nc(C)cc(C)c3C#N)CC2C)c1 (stereo not given),-4.66% (inactive),
COc1ccc(/C=C2\SC(=S)N(C(C(=O)O)c3ccccc3)C2=O)c(OC)c1 (stereo not given),-11.9% (inactive),
COc1cccc(/C=C2\SC(=S)N(N3CCOCC3)C2=O)c1OC,-5.48% (inactive),
CCOc1ccc(/C=C2\SC(=S)N(C(C(=O)O)c3ccccc3)C2=O)cc1OC (stereo not given),16.8% (inactive),
CCOc1ccc(/C=C2/SC(=S)N(C(C(=O)O)c3ccccc3)C2=O)cc1OCC (stereo not given),22.1% (inactive),
COc1cccc(/C=C2\SC(=S)N(c3cccnc3)C2=O)c1OC,6.89% (inactive),
COc1ccc(OC)c(/C=C2\SC(=S)N(C(C(=O)O)c3ccccc3)C2=O)c1 (stereo not given),-26.1% (inactive),
O=C1/C(=C/c2cccs2)SC(=S)N1c1ccccc1,-4.85% (inactive),
O=C(O)C(c1ccccc1)N1C(=O)/C(=C\c2ccc(-c3ccccc3Cl)o2)SC1=S (stereo not given),12.4% (inactive),
CC1(C(=O)N2CCN(c3ccc([N+](=O)[O-])cc3)CC2)CC1(Cl)Cl (stereo not given),-2.36% (inactive),
CN(CC(=O)Nc1ccc(F)cc1)C(=O)CSc1nccn1C,7.2% (inactive),
Cn1nc(C(=O)NCc2cccc(Cl)c2)c2c1-c1ccccc1S(=O)(=O)C2,5.32% (inactive),

# — PubChem BioAssay AID588689 (Southern Research Specialized Biocontainment Screening …, 2011)
